Results: the supplement of paper PMC11417369
In all, about 25,000 sequences were measured (“ln(normalized median fluorescence intensity)”: median about 9.3, highest 2% from about 10 on). This excerpt belongs to a sample that is enriched for the highest values.

tested on: PF3D7_0420300 AP2 domain 1 (GST-tagged); assay: gcPBM binding intensity (ln(normalized median fluorescence intensity)); higher = stronger DNA binding
Method in brief: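 GST-fused DNA-binding domains of P. falciparum, expressed in E. coli, were applied at about 25 μg on average for 1 h to an Agilent 4 × 180k array of primer-extended double-stranded 36-bp intergenic genomic probes and negative controls. Binding intensity is the highest Masliner-normalised natural-log median intensity across replicate spots of either probe orientation, measured with Alexa488 anti-GST antibody and a 488 nm scan.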

Sequence	gcPBM binding intensity (ln)
TTTTCAATTTTTTATGAACACACAAAAAAAAAAAAA [CACACA_site8808]	8.77
AAAAATGTAAAGTGCGTGCACAAAATATTTGGAAAA	9.27
TTTATTTATTAATACACACACACACCCAGACAAAAT [CACACA_site4292]	10.2
ATAAAATACAGATAAACACACATATAAACACCCATA [CACACA_site5381]	9.92
AAAACACAATTTATTACACACATATATTATATATTA [CACACA_site1420]	9.49
TATATAAAGATATATACACACAAAAAAAAAAAAAAA [CACACA_site6778]	9.32
TATATATATATATACACACACACACCCATATATATA [CACACA_site2538]	10
AAGGATCACGCACAAACACACATATTTATATTTATA [CACACA_site6405]	9.47
TTAATTAAATATTATACACACAAAAAAATAATTTTA [CACACA_site96]	9.27
ATACATCAAGGACACACACACACACCCACACCCACA [CACACA_site8013]	10.3
CACACGCACGAACACACACACACACGCATATAAATA [CACACA_site6302]	10.3
AATGCCTTGTTGAGGTGTACTGAATGTTATTTTAAT [XGTACX_site3255]	9.19
TATACCTATAAATACACACACATATATAAATAAATA [CACACA_site6730]	10
ATATTATATATATACACACACACATGCATGCACATA [CACACA_site7917]	10.1
AAAAAATCAAAACACACACACACACTAGAAAAAAAA [CACACA_site4909]	10.3
AAAAAAAAAAAACATACACACATACATACATATATA [CACACA_site8222]	9.82
AACATACACATATACACACACACATATATACATATA [CACACA_site1093]	10.2
GTTTCCTTAATATTCACACACATATCTATAATATAT [CACACA_site6959]	9.87
AATAAAAAGGAACACACACACACACCGATATATATA [CACACA_site5895]	10.2
CACAGACACGGACACACACACATATATATATATATA [CACACA_site5248]	9.86
TTCAAAATAAAAAATTCACACACATATATATATATA [CACACA_site8653]	9.33
CTATAAATGAATGTTTGTACTTAATAATAAAAGAAA [XGTACX_site3170]	9.06
AAAAGCAAGTTCCAGGGTACATATATATGAAAAAAC [XGTACX_site2408]	9.58

Sequence	gcPBM binding intensity (ln)
TTTTTTTTTTTTTTTGCACACACCATATTTATAGAA [CACACA_site3310]	9.46
ATAAGAAAAAAGAACTGTACTAATAAAATATAAAAA [XGTACX_site3715]	9.3
ATATATAAAATTATATGTACATATATCTATTTATAA [XGTACX_site3713]	9.04
ATACTAAAGAAACACACACACATATATATATAGAAT [CACACA_site100]	10.3
ACAAAATGTAAATAAACACACATATATATATATATA [CACACA_site1281]	9.3
AATGGAAAAATAGGCACACACACATAAATACAGATA [CACACA_site4844]	10.3
TTCATAAGAAGGAACTGTACATATTTTTCATTTTTT [XGTACX_site6770]	9.15
ATCTATAAATTTCCACGTACATATATATATATATAT [XGTACX_site4502]	9.32
GGACATTTTTATAAGGTGCACGGTTTTGATATTACT [GTGCAC_site9892]	9.46
TATAAAATATAAATAAATAAATAAATATATATATAT [TGCATGCA_negctrl_site448]	9.11
AATAAAAAGAAACACACACACACACCCATATATATA [CACACA_site3589]	10.2
ATAATTAACAAATACACACACACACGCCCACAAAAA [CACACA_site6389]	10.2
TATATATTTCATAATACACACGAAAAAAAAAAAAAA [CACACA_site8972]	9.31
TATAAATAAAGACACACACACATATAAATAAATATA [CACACA_site7155]	10.1
CATAATATGACATACACACACAAAAAAAAAAAAATA [CACACA_site1285]	9.91
ATTCTAAATATCAGTGCACACATTTCTACGCAAAGT [CACACA_site474]	9.36
ATAAAAAAAAGACACACACACATATATATATATATA [CACACA_site3073]	9.67
CACAAAAATAGACACACACACATATAAATAAATATA [CACACA_site6598]	10
TATATTTATTTATATACACACACTTGTATAAAAAAT [CACACA_site2036]	9.4
TAAACACCCATACATACACACATACATACACCCATA [CACACA_site5125]	9.58
TATACAGACAGACACACACACATATATATATATATA [CACACA_site1734]	9.82
TATATATATATATATGGTACAGTTTATGCCTTTTAA [XGTACX_site6695]	9.14
TATATATAGAAACACACACACATATATATATATATA [CACACA_site773]	9.74
